The values below come from PubChem BioAssay (NCATS).

Inconclusive results are not listed. The source made the active and inactive calls. Calls follow the shape of the dose curve; as a rule, active = well fitted activation curve with a large enough effect; inconclusive = small, poorly fitted or top-dose-only effect; inactive = no such curve, though single readings can be large or run the other way.
Potency is read from the fitted curve at half-maximal effect.

The target of the assay is Cellular tumor antigen p53 (Homo sapiens) (UniProt P04637). Description: Primary qHTS for small molecule compounds that upregulate eGFP-tagged delta133p53alpha (in N-terminal) cells. (AID 2060322). Also: nearly all actives have a fitted effect of over 75% in size.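 As to activation: series mostly up to about 56 µM; 0% = DMSO vehicle and 100% = reference activator.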 The following applies: NCI-H358 eGFP-delta133p53alpha fluorescence, 24 h; activation: active compounds read high. Summed up: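 NCI-H358 cells pre-induced 24 h with 10 ng/ml doxycycline to express N-terminal eGFP-delta133p53alpha, then dosed 24 h at 37C without doxycycline; fixed, Hoechst-stained, GFP intensity by laser scanning cytometry, normalized to DMSO (0%) and 57.5 uM 5-azacytidine (100%).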
Sequence of Cellular tumor antigen p53 (Homo sapiens) (P04637 whole entry, looked up): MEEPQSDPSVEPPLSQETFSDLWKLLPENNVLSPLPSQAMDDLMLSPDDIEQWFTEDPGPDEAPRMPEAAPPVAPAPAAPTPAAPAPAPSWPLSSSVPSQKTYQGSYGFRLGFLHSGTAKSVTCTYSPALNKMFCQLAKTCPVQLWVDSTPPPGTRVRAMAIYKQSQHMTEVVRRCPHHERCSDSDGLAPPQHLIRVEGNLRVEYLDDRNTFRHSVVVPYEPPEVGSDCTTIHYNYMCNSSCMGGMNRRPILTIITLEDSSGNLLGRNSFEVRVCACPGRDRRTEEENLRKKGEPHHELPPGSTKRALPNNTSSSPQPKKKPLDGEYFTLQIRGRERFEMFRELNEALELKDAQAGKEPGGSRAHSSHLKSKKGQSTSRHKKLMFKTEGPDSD
(qHTS replaces the single test concentration by a dilution series.)
For the compound `CC(Cc1ccccc1)NCCn1cnc2c1c(=O)n(C)c(=O)n2C` (configuration not stated), the activation was 9.6% (inactive). The same measure, in the same setting: for `CCC(=O)CCCCC[C@@H]1NC(=O)[C@H]2CCCCN2C(=O)[C@H]([C@@H](C)CC)NC(=O)[C@H](Cc2cn(OC)c3ccccc23)NC1=O` the value was -11.2% (inactive); for `C=CCOC(Cn1ccnc1)c1ccc(Cl)cc1Cl` (configuration not stated), 6.69% (inactive); for `CC(Cc1ccccc1)N(C)Cc1ccco1` (configuration not stated), -11.7% (inactive).

On to `c1ccc2c(c1)sc1ccccc12`, for which the activation is -5.02% (inactive). Still for that read-out and setting: the figure for `O=[N+]([O-])O[C@H]1CO[C@H]2[C@@H]1OC[C@H]2O[N+](=O)[O-]` is 34.5% (inactive); for `Nc1ccc(Cl)cc1` it is -6.21% (inactive). As for `CCOCCOC(C)=O`, the activation was -27.7% (inactive). `N[C@@H](Cc1ccc(Oc2cc(I)c(O)c(I)c2)c(I)c1)C(=O)O`: the activation was 11.7% (inactive). Consider `CNCC(=O)c1ccc(O)c(O)c1`, for which the activation was 8.47% (inactive). For the compound `Cc1ncc2n1-c1ccc(Cl)cc1C(c1ccccc1F)=NC2`, the activation is -27.7% (inactive). On the same count and under the same terms, the figure for `CN(C)C(=O)Oc1cc(OC(=O)N(C)C)cc(C(O)CNC(C)(C)C)c1` (configuration not stated) is -17.6% (inactive).

Regarding `OC(c1ccccc1)(c1ccccc1)C1CCNCC1`, the activation was -13.4% (inactive). For `O=C(O)COc1nc(Cl)c(Cl)cc1Cl`, the activation was 6.21% (inactive). Same read-out and setting: for `CCCCCCCCCC(=O)O[C@H]1CC[C@H]2[C@@H]3CCC4=CC(=O)CC[C@@H]4[C@H]3CC[C@]12C` the value was 2.82% (inactive). On to `[N-]=[N+]=CC(=O)OC[C@H](N)C(=O)O`, for which the activation was 5.02% (inactive). For `C[C@]12CC[C@H]3[C@@H](CC[C@@]45O[C@H]4C(O)=C(C#N)C[C@]35C)[C@H]1CC[C@H]2O`, the Potency was 21.7 µM (active).
